From PubChem
Only some compounds are listed: those with a hit (about 8.1% of all), similar ones and a draw of the others.
MCF10A rereplic = induces DNA re-replication in MCF 10a normal breast cells; MCF 10A DNA re-replication, Hoechst nuclear intensity, 48 h; Potency, µM (top dose mostly 46.1 µM), without a hit: top-dose activity, positive = re-replication, usual class: activators; 350,000 compounds, 2.9% hits; note: % of control where 0% means no effect; nearly all actives have a fitted effect of over 50% in size
SW480 rerep = DNA re-replication induction in SW480 cells; SW480 DNA re-replication, Hoechst DNA content imaging, 48 h; Potency, µM (doses to about 46.1 µM), inactives show at the top dose re-replication activation, usual class: activators; 340,000 compounds, 1.8% hits; note: % of control where 0% means no effect; nearly all actives have a fitted effect of over 55% in size
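Image-based read-out: total Hoechst fluorescence of nuclei (405 nm excitation, 500-530 nm emission), with hits raising the fraction of high-intensity nuclei. SW480 colon cells incubated 48 hr with compounds at 37 C.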
ELG1 repair inh = inhibitors of ELG1-dependent DNA repair in HEK293T cells; HEK293T ELG1-luciferase reporter, luminescence, 16 h; DNA damage induced by 5-fluorouridine; Potency, µM (highest dose often 46.1 µM), without a hit: at the top dose activity change, negative = inhibition, hits mostly inhibitors; 330,000 compounds, 2.3% hits; AID 504467; note: % is set by controls: 0 for no effect and ±100 for the full control effect; nearly all actives have a fitted effect of over 55% in size
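Overnight (16 hr) co-exposure of 2,000 cells/well to 5-fluorouridine and compound at 37 °C preceded detection. Luciferase was quantified via ONE-Glo luminescence; loss of signal denotes inhibition.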
KB-3-1 cytotox = kills parental KB-3-1 adenocarcinoma cells | KB-3-1 viability, CellTiter-Glo ATP luminescence, 72 h | Potency, µM (top dose mostly 46.1 µM), usual class: cytotoxic | 400,000 compounds, 1.4% hits | AID 1347075; note: % is set by controls: 0 for no effect and ±100 for the full control effect; nearly all actives have a fitted effect of over 60% in size
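Here the drug-naive KB-3-1 line serves as comparator for MDR sub-line selectivity; cells received compound titrations, 72 h at 37 °C, then CellTiter-Glo readout.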
KB-V1 MDR tox = KB-V1 MDR subline cytotoxicity; KB-V1 MDR cells viability, CellTiter-Glo, 72 h; Potency, µM (doses to about 46.1 µM), hits mostly cytotoxic; 400,000 compounds, 3.4% hits; note: % is set by controls: 0 for no effect and ±100 for the full control effect; nearly all actives have a fitted effect of over 60% in size
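KB-V1, DMEM (no phenol red) + 10% FBS; cpd pin-transferred, titration series; 72 h, 37 degrees C; CellTiter-Glo, luminescence. Data normalized, curve-fit.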
An asterisk follows results filed as active; i = inactive; ? = inconclusive; . = no result given; [ ] = dose if it differs, or a comment. Calls come from the whole dose curve; as a rule, active = well fitted curve in the direction sought with a large enough effect; inconclusive = small, poorly fitted or top-dose-only effect, or another doubt; inactive = no such curve, though single readings can be large; an effect the other way counts as inactive or inconclusive. Potency is the fitted concentration of half-maximal effect.

SMILES	MCF10A rereplic	SW480 rerep	ELG1 repair inh	KB-3-1 cytotox	KB-V1 MDR tox
COc1ccc(NC2=CC(=O)CC(C)(C)C2)cc1OC	-11.6%	2.5%	-3.2%	i	i
O=C(COC(=O)c1cccc(Cl)c1)Nc1cc(S(=O)(=O)N2CCOCC2)ccc1N1CCOCC1	8.5%	-2.4%	.	i	i
O=C(Nc1nnc(C2CC2)o1)c1ccc(S(=O)(=O)N2CCCc3ccccc32)cc1	10.1%	3.9%	7.31µM*	?	i
O=C(O)c1ccc(Nc2c3ccccc3nc3ccccc23)cc1	20.6µM*	?	0.0%	i	i
COc1ccc(/C=C2\Sc3ccc(C(=O)N4CCCC4)cc3N(C)C2=O)cc1OC	11.6%	3.98µM*	?	i	i
CN1CCN(/N=C/c2ccc(N(c3ccccc3)c3ccccc3)cc2)CC1	16.4µM*	14.2%	?	i	i
Cc1nc(CS(=O)(=O)c2ccc(Cl)cc2)cc(Sc2ccc(Cl)cc2)n1	6.1%	-2.0%	20.6µM*	i	?
c1ccc(N=c2nc(-c3ccccc3)n(-c3ccccc3)s2)cc1	.	.	.	?	16.4µM*
Cc1cccc(N2CCN(C(=O)c3cc4c(=O)n(C)c5ccccc5c4n3C)CC2C)c1 (centres undefined)	6.3%	15.4%	14.6µM*	?	?
COc1cc2[nH]c(=S)n(CC3CCCO3)c(=O)c2cc1OC (centres undefined)	-10.6%	-8.1%	4.5%	i	i
Cc1ccc(-c2nc3cccnc3s2)cc1NC(=O)c1ccco1	27.1%	?	.	i	i
Cc1cccc(NC(=O)C2(c3cccs3)CCOCC2)c1	-4.8%	0.4%	-0.1%	i	i
Cc1ccc(S(=O)(=O)CCC(=O)OCC(=O)NCc2ccccc2)cc1	0.9%	6.4%	?	i	i
Cc1nc2nc(-c3ccc(F)cc3)cn2nc1C	-6.7%	-6.3%	?	?	i
CCOC(=O)CSc1nc2c(sc(=S)n2-c2ccccc2OC)c(=O)n1Cc1ccco1	4.4%	6.5%	-10.2%	i	9.2µM*
O=C(N/N=C/c1cc(Cl)ccc1O)c1ccncc1	?	0.651µM*	14.6µM*	?	?
CCOc1ccc(NC(=O)CC2C(=O)Nc3ccccc3N2C(=O)c2ccccc2)cc1 (centres undefined)	?	-2.0%	-2.1%	i	?
COc1ccc(N2CCc3c(C)nc4c(OC)cc(OC)cc4c32)cc1	?	14.2%	?	i	?
C[C@@]12C(=O)Nc3ccc(F)cc3C(=O)N1[C@H]1c3cc(Br)ccc3OC[C@@H]1[C@@H]2c1ccccc1	?	?	-6.8%	?	?
S=C(NCc1ccccc1)NCc1ccccc1	?	20.6µM*	0.0%	i	i
COc1cccc(/C=N/Nc2ncnc(Cl)c2N)c1O	?	?	19.2%	?	?
O=C(NCCc1csc(-c2ccc(F)cc2)n1)c1c(F)cccc1Cl	.	.	.	i	i
NC1=CC(=O)C(=O)c2ccccc21	?	?	.	i	?
O=C(NCCCN1CCOCC1)NC1CCCCC1	-6.3%	?	14.3%	i	i
COc1ccc(OC)c(NC(=O)c2nc(S(=O)(=O)Cc3ccccc3)ncc2Cl)c1	1.64µM*	?	?	4.11µM*	?
SMILES	MCF10A rereplic	SW480 rerep	ELG1 repair inh	KB-3-1 cytotox	KB-V1 MDR tox
CC(C)(C)NC(=O)COC(=O)c1ccccc1Nc1ccc(SC(F)F)cc1	?	5.3%	?	?	i
CCN(CC)CCNC(=O)c1c(O)c2cccc3c2n(c1=O)CCC3	20.6%	?	22.1%	i	0.731µM*
O=C(CSc1nc2nn(-c3ccccc3)c(=O)c-2c2n1CCCCC2)Nc1ccc(OC(F)F)cc1	2.1%	?	13µM*	i	i
CNc1cncc(-c2ccc(O)cc2)n1	.	.	.	i	i
Cc1noc(C)c1COc1cccc(C(=O)Nc2ccc(Br)cc2F)c1	5.8µM*	14.6µM*	?	6.51µM*	2.91µM*
CN(C)CCCNc1ncnc2c1cnn2-c1ccccc1	4.4%	-9.0%	?	i	?
CC(=O)c1c(O)c(C)c(O)c2c1OC1=Cc3c(c(C)nn3-c3ccccc3)C(=O)C12C (centres undefined)	.	.	.	i	i
Cc1cccc(NC(=O)Nc2ccc(Oc3c(F)c(F)c(F)c(F)c3F)cc2)c1	0.0%	-2.4%	3.5%	i	i
Cc1c(-c2ccc(Br)cc2)[n+](=O)c2c(n1[O-])CCCC2	0.9%	-6.8%	2.0%	i	?
Cc1ccc(S(=O)(=O)c2cc3ccccc3oc2=Nc2ccc3c(c2)OCO3)cc1	-1.7%	0.3%	4.0%	i	i
O=C(CNC(=O)N1CC(=O)Nc2ccccc21)Nc1ccc(F)c(Cl)c1	-1.6%	-15.2%	-0.7%	i	i
Cc1cc2ncn(-c3ncnc4scc(-c5ccccc5)c34)c2cc1C	23.6%	-1.1%	-23.0%	i	4.11µM*
CC1CN(C2CC(C)(C)NC(C)(C)C2)CCC1=O (centres undefined)	7.3%	-3.6%	-2.7%	i	i
CCOc1ccc(OCC(=O)NCCS(=O)(=O)N2CCN(c3ccc(F)cc3)CC2)cc1	0.9%	?	-28.8%	i	i
Cc1cc2ncn(-c3ncnc4sc(C)c(C)c34)c2cc1C	-3.1%	-2.6%	-21.7%	i	i
COC(=O)CC(c1ccc(C#N)cc1)n1c(C)ccc1C (centres undefined)	27.3%	-0.4%	-9.5%	i	i
COc1ccc2c(c1)C(=O)[C@@H](OC(=O)NCc1ccc3c(c1)OCO3)[C@H](c1ccc(OC)c(Br)c1)O2	7.8%	?	18.4µM*	.	.
CC(C)(C)Nc1c2ccccc2nc2ccccc12	14.6µM*	23.1µM*	-1.1%	i	i
Cc1ccccc1-n1nc(C(=O)c2cccs2)cc(-c2nc3ccccc3[nH]2)c1=N	26.4%	?	13µM*	i	2.31µM*
CC(C)(C)c1ccc(Oc2ccc(N)cn2)cc1	-0.7%	-5.7%	10.2%	i	?
O=C(N/N=C/c1ccc(Cl)cc1)c1n[nH]c2c1CCCC2	?	?	?	4.61µM*	1.3µM*
CC(C)c1ccc2nc3sc(C(=O)N4CCc5ccccc5C4)c(N)c3cc2c1	?	2.2%	?	i	i
